# Data: PubChem BioAssay (NCI)
# The panel holds about 79,000 compounds, 15% with a hit somewhere; the sample as a whole holds those more often. Unmarked numbers belong to inactive results. Active and inactive are the calls of the source. No stated cut-off is given here; in the data, active means growth inhibition above about 70%; inactive means the rest.
# How the values were obtained:
# [1] = NCI Yeast Anticancer Drug Screen. Data for the rad52 strain (AID 147);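 further: 0% = growth of vehicle-treated control cultures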; conditions: S. cerevisiae rad52 mutant growth inhibition, active compounds read high
# Method in brief: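 Yeast strain carrying a DNA damage repair alteration was exposed to test compounds. Growth inhibition was measured relative to vehicle-treated controls.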
# [2] = NCI Yeast Anticancer Drug Screen. Data for the wt1 strain (AID 149);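 further: 0% = growth of vehicle-treated wt1 cultures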; conditions: S. cerevisiae wt1 strain (SPY 50644) growth inhibition, active compounds read high
# Method in brief: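 Growth inhibition read against vehicle controls after compound exposure of the wt1 yeast strain.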
# [3] = NCI Yeast Anticancer Drug Screen. Data for the rad50EPP+ strain (AID 151);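 further: 0% = growth of vehicle-treated control cultures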; conditions: S. cerevisiae rad50 mutant strain, active compounds read high
# Method in brief: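 Yeast strain carrying rad50 alteration (rad50EPP+) exposed to compounds; growth inhibition measured relative to vehicle-treated controls.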
# [4] = NCI Yeast Anticancer Drug Screen. Data for the mgt1 strain (AID 153); conditions: S. cerevisiae mgt1 mutant growth inhibition, active compounds read high
# Method in brief: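 Yeast mgt1 strain (DNA repair/cell-cycle alteration panel) exposed to compounds; growth inhibition measured relative to vehicle-treated controls.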
# [5] = NCI Yeast Anticancer Drug Screen. Data for the rad50 strain (AID 155);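 further: 0% = growth of vehicle-only cultures of the same strain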; conditions: S. cerevisiae rad50 strain growth inhibition, active compounds read high
# Method in brief: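 Readout: growth inhibition relative to vehicle-treated cultures. Compound exposure was carried out in a genetically defined yeast strain deficient in DNA damage repair.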
# [6] = NCI Yeast Anticancer Drug Screen. Data for the mec2-1 strain (AID 157); conditions: S. cerevisiae mec2-1 strain, active compounds read high
# Method in brief: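 mec2-1 yeast strain, carrying an alteration in DNA damage repair or cell cycle control, was exposed to compounds; growth inhibition was measured relative to vehicle-treated controls.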
# [7] = NCI Yeast Anticancer Drug Screen. Data for the rad14 strain (AID 159);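 further: 0% = growth of vehicle-treated control cultures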; conditions: S. cerevisiae rad14 strain growth inhibition, active compounds read high
# Method in brief: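 Growth inhibition vs vehicle controls; genetically altered yeast strain (DNA damage repair defect) treated with test compounds.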
# [8] = NCI Yeast Anticancer Drug Screen. Data for the sgs1 mgt1 strain (AID 161);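 further: 0% = growth of cultures given vehicle only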; conditions: S. cerevisiae sgs1 mgt1 strain, active compounds read high
# Method in brief: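 Yeast cells carrying a defined DNA-repair defect were exposed to test compounds. Growth inhibition was measured relative to vehicle-treated controls.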
# [9] = NCI Yeast Anticancer Drug Screen. Data for the CLN2oe strain (AID 163);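 further: 0% = growth of vehicle-only control cultures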; conditions: S. cerevisiae CLN2oe strain, active compounds read high
# Method in brief: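 Yeast cells carrying a defined cell-cycle control alteration were exposed to test compounds. Growth inhibition was scored against vehicle-treated control cultures.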
# [10] = NCI Yeast Anticancer Drug Screen. Data for the cln2 rad14 strain (AID 165);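 further: 0% = growth equal to vehicle treated cultures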; conditions: S. cerevisiae cln2 rad14 strain, active compounds read high
# Method in brief: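 Yeast carrying cln2 and rad14 alterations (cell cycle control and DNA damage repair) were exposed to compounds. Growth inhibition was measured against vehicle-treated controls.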
# [11] = NCI Yeast Anticancer Drug Screen. Data for the bub3 strain (AID 167); conditions: S. cerevisiae bub3 mutant strain, active compounds read high
# Method in brief: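 Readout: yeast growth inhibition, expressed relative to vehicle-only wells. The test organism is a mutant strain from a panel with lesions in DNA repair or checkpoint genes.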
# [12] = NCI Yeast Anticancer Drug Screen. Data for the wt2 strain (AID 169);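 further: 0% = growth of vehicle-treated yeast cultures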; conditions: S. cerevisiae wt2 strain growth inhibition, active compounds read high
# Method in brief: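 Yeast cells were exposed to test compounds, and growth inhibition was measured relative to vehicle-treated controls.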
# [13] = NCI Yeast Anticancer Drug Screen. Data for the mlh1 strain (AID 171);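 further: 0% = growth of vehicle-treated control cultures of the same strain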; conditions: S. cerevisiae mlh1 strain growth inhibition, active compounds read high
# Method in brief: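 Yeast carrying a defined genetic alteration in DNA damage repair or cell cycle control were exposed to test compounds. Growth inhibition was measured relative to vehicle-treated controls.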
# [14] = NCI Yeast Anticancer Drug Screen. Data for the sgs1 strain (AID 173);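 further: 0% = growth of vehicle-only control cultures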; conditions: S. cerevisiae sgs1 mutant, active compounds read high
# Method in brief: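 Yeast mutant strains carrying defined defects in DNA damage repair or cell cycle control were exposed to test compounds. Growth inhibition was scored against vehicle-treated controls.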
# [15] = NCI Yeast Anticancer Drug Screen. Data for the mlh1 rad18 strain (AID 175); conditions: S. cerevisiae mlh1 rad18 strain growth inhibition, active compounds read high
# Method in brief: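 Growth inhibition of the yeast strain was measured after compound exposure and expressed relative to vehicle-treated controls. The strain carries defined defects in DNA damage repair.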
# [16] = NCI Yeast Anticancer Drug Screen. Data for the rad18 strain (AID 177); conditions: S. cerevisiae rad18 mutant growth inhibition, active compounds read high
# Method in brief: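 Yeast carrying a defined DNA damage repair alteration were exposed to compounds. Growth inhibition was expressed relative to vehicle-treated controls.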
# [17] = at 5.0 µM (retest, dose inferred, filed as 0.5)
# [18] = at 50.0 µM (retest, dose inferred, filed as 5.0)
structure (smiles),measurement,setting,value
Cc1cc(Cl)ccc1NC(=O)/C(Cl)=C(/Cl)C(=O)O,growth inhibition,[1]; at 1.2 µM,2%
same,growth inhibition,[1]; at 3.7 µM,6%
same,growth inhibition,[1]; at 11.0 µM,21%
same,growth inhibition,[1]; at 33.0 µM,70% (active)
same,growth inhibition,[1]; at 100.0 µM,99% (active)
same,growth inhibition,[2]; at 1.2 µM,0%
same,growth inhibition,[2]; at 3.7 µM,-1%
same,growth inhibition,[2]; at 11.0 µM,0%
same,growth inhibition,[2]; at 33.0 µM,11%
same,growth inhibition,[2]; at 100.0 µM,99% (active)
same,growth inhibition,[3]; at 1.2 µM,5%
same,growth inhibition,[3]; at 3.7 µM,11%
same,growth inhibition,[3]; at 11.0 µM,25%
same,growth inhibition,[3]; at 33.0 µM,78% (active)
same,growth inhibition,[3]; at 100.0 µM,99% (active)
same,growth inhibition,[4]; at 1.2 µM,0%
same,growth inhibition,[4]; at 3.7 µM,5%
same,growth inhibition,[4]; at 11.0 µM,8%
same,growth inhibition,[4]; at 33.0 µM,29%
same,growth inhibition,[4]; at 100.0 µM,100% (active)
same,growth inhibition,[5]; at 1.2 µM,1%
same,growth inhibition,[5]; at 3.7 µM,6%
same,growth inhibition,[5]; [17],-1%
same,growth inhibition,[5]; at 11.0 µM,16%
same,growth inhibition,[5]; at 33.0 µM,81% (active)
same,growth inhibition,[5]; [18],22%
same,growth inhibition,[5]; at 50.0 µM,99.5% (active)
same,growth inhibition,[5]; at 100.0 µM,99% (active)
same,growth inhibition,[6]; at 1.2 µM,3%
same,growth inhibition,[6]; at 3.7 µM,6%
same,growth inhibition,[6]; [17],3%
same,growth inhibition,[6]; at 11.0 µM,11%
same,growth inhibition,[6]; at 33.0 µM,51%
same,growth inhibition,[6]; [18],23%
same,growth inhibition,[6]; at 50.0 µM,97.7% (active)
same,growth inhibition,[6]; at 100.0 µM,100% (active)
same,growth inhibition,[7]; at 1.2 µM,2%
same,growth inhibition,[7]; at 3.7 µM,5%
same,growth inhibition,[7]; at 11.0 µM,13%
same,growth inhibition,[7]; at 33.0 µM,34%
same,growth inhibition,[7]; at 100.0 µM,100% (active)
same,growth inhibition,[8]; [17],0%
same,growth inhibition,[8]; [18],37%
same,growth inhibition,[8]; at 50.0 µM,99.7% (active)
same,growth inhibition,[9]; at 1.2 µM,-1%
same,growth inhibition,[9]; at 3.7 µM,3%
same,growth inhibition,[9]; at 11.0 µM,1%
same,growth inhibition,[9]; at 33.0 µM,11%
same,growth inhibition,[9]; at 100.0 µM,99% (active)
same,growth inhibition,[10]; [17],-4%
same,growth inhibition,[10]; [18],11%
same,growth inhibition,[10]; at 50.0 µM,98.8% (active)
same,growth inhibition,[11]; at 1.2 µM,2%
same,growth inhibition,[11]; at 3.7 µM,4%
same,growth inhibition,[11]; [17],3%
same,growth inhibition,[11]; at 11.0 µM,12%
same,growth inhibition,[11]; at 33.0 µM,56%
same,growth inhibition,[11]; [18],37%
same,growth inhibition,[11]; at 50.0 µM,99.6% (active)
same,growth inhibition,[11]; at 100.0 µM,99% (active)
same,growth inhibition,[12]; at 1.2 µM,0%
same,growth inhibition,[12]; at 3.7 µM,1%
same,growth inhibition,[12]; at 11.0 µM,5%
same,growth inhibition,[12]; at 33.0 µM,18%
same,growth inhibition,[12]; at 100.0 µM,100% (active)
same,growth inhibition,[13]; at 1.2 µM,-1%
same,growth inhibition,[13]; at 3.7 µM,2%
same,growth inhibition,[13]; at 11.0 µM,5%
same,growth inhibition,[13]; at 33.0 µM,22%
same,growth inhibition,[13]; at 100.0 µM,100% (active)
same,growth inhibition,[14]; at 1.2 µM,2%
same,growth inhibition,[14]; at 3.7 µM,2%
same,growth inhibition,[14]; at 11.0 µM,11%
same,growth inhibition,[14]; at 33.0 µM,55%
same,growth inhibition,[14]; at 100.0 µM,99% (active)
same,growth inhibition,[15]; [17],0%
same,growth inhibition,[15]; [18],17%
same,growth inhibition,[15]; at 50.0 µM,99.3% (active)
same,growth inhibition,[16]; at 1.2 µM,-2%
same,growth inhibition,[16]; at 3.7 µM,0%
same,growth inhibition,[16]; at 11.0 µM,11%
same,growth inhibition,[16]; at 33.0 µM,30%
same,growth inhibition,[16]; at 100.0 µM,99% (active)
